Data on 2 compounds can be found in PubChem BioAssay (NCATS).

The nature of assay [1]: S16 Schwann cell viability assay (CellTiter-Glo assay) (AID 624031). Note: nearly all actives have a fitted effect of over 70% in size. The method, boiled down:
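Native S16 rat Schwann cells in DMEM/10% FBS without phenol red were incubated overnight, then exposed to compounds for 24 h at 37 °C/5% CO2. Viability was read as ATP luminescence (CellTiter-Glo), normalized to no-cell wells and DMSO (0%).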
For orientation: ATP-based viability assays read luminescence as a measure of living cells.

A further assay has as its system AA1029. Briefly: qHTS profiling for inhibitors of Plasmodium falciparum proliferation (AID 504749). Note: nearly all actives have a fitted effect of over 60% in size. Note: potency is the fitted concentration of half-maximal effect. The note with it: P. falciparum in erythrocytes, SYBR Green DNA, 72 h; series mostly up to 28.7 µM. The method, boiled down:
(§1)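 Three-day growth assay of blood-stage parasites in erythrocytes (0.3% parasitemia, 2.5% hematocrit) at 37 C, 5% CO2, quantified by SYBR Green DNA staining after overnight detergent lysis.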
A general note: In qHTS, concentration-response curves come from the screen itself.

The subject of the next assay is ATS95. The description is as above. The following applies: P. falciparum in erythrocytes, SYBR Green DNA, 72 h; series mostly up to 28.7 µM. The procedure, abridged:
as §1

The next assay concerns C2A. The description is as above. The following applies: P. falciparum in erythrocytes, SYBR Green DNA, 72 h; series mostly up to 28.7 µM. The procedure, abridged:
as §1

A further assay concerns CP211. The assay is described as above. The note with it: P. falciparum in erythrocytes, SYBR Green DNA, 72 h; series mostly up to 28.7 µM. The procedure, abridged:
as §1

A further assay has as its system CP217. The description is as above. The note with it: P. falciparum in erythrocytes, SYBR Green DNA, 72 h; series mostly up to 28.7 µM. The procedure, abridged: as §1
In the next assay the test system is CP250. The description is as above. The note with it: P. falciparum in erythrocytes, SYBR Green DNA, 72 h; series mostly up to 28.7 µM. The method, boiled down: as §1
The test system of the next assay is CP252. Described as above. The following applies: P. falciparum in erythrocytes, SYBR Green DNA, 72 h; series mostly up to 28.7 µM. The method, boiled down:
as §1

A further assay has as its system CP256. Described as above. The note with it: P. falciparum in erythrocytes, SYBR Green DNA, 72 h; series mostly up to 28.7 µM. The method, boiled down: as §1
For a further assay, the system named is CP260. Described as above. The following applies: P. falciparum in erythrocytes, SYBR Green DNA, 72 h; series mostly up to 28.7 µM. The method, boiled down:
as §1

The next assay has as its system CP335. The assay is described as above. The following applies: P. falciparum in erythrocytes, SYBR Green DNA, 72 h; series mostly up to 28.7 µM. The procedure, abridged:
as §1

For another assay, the system named is DIV14. The description is as above. The following applies: P. falciparum in erythrocytes, SYBR Green DNA, 72 h; series mostly up to 28.7 µM. The procedure, abridged: as §1
The subject of a further assay is DIV17. The description is as above. The following applies: P. falciparum in erythrocytes, SYBR Green DNA, 72 h; series mostly up to 28.7 µM. The method, boiled down:
as §1

A further assay relates to ICS. The assay is described as above. The note with it: P. falciparum in erythrocytes, SYBR Green DNA, 72 h; series mostly up to 28.7 µM. The procedure, abridged: as §1
The next assay deals with N140. The description is as above. The following applies: P. falciparum in erythrocytes, SYBR Green DNA, 72 h; series mostly up to 28.7 µM. The procedure, abridged: as §1
The next assay concerns P93_24. Described as above. The note with it: P. falciparum in erythrocytes, SYBR Green DNA, 72 h; series mostly up to 28.7 µM. The method, boiled down:
as §1

For the next assay, the system named is PAD. The assay is described as above. The following applies: P. falciparum in erythrocytes, SYBR Green DNA, 72 h; series mostly up to 28.7 µM. The method, boiled down: as §1
The subject of a further assay is PC26. The description is as above. The following applies: P. falciparum in erythrocytes, SYBR Green DNA, 72 h; series mostly up to 28.7 µM. The procedure, abridged: as §1
The test system of the next assay is SC27B. The assay is described as above. The note with it: P. falciparum in erythrocytes, SYBR Green DNA, 72 h; series mostly up to 28.7 µM. The method, boiled down: as §1
The test system of another assay is TAB165. The assay is described as above. The following applies: P. falciparum in erythrocytes, SYBR Green DNA, 72 h; series mostly up to 28.7 µM. The method, boiled down:
as §1

SMILES strings stand for the structures. Results filed as inconclusive are left out. Calls of active or inactive are those of the source. Calls come from the whole dose curve; as a rule, active = well fitted curve in the direction sought with a large enough effect; inconclusive = small, poorly fitted or top-dose-only effect, or another doubt; inactive = no such curve, though single readings can be large; an effect the other way counts as inactive or inconclusive.

For `CO[C@H]1/C=C/O[C@@]2(C)Oc3c(C)c(O)c4c(O)c(c5c(c4c3C2=O)NC2(CCN(CC(C)C)CC2)N=5)=NC(=O)/C(C)=C\C=C\[C@H](C)[C@H](O)[C@@H](C)[C@@H](O)[C@@H](C)[C@H](OC(C)=O)[C@@H]1C`, the Potency result (in assay [1]; in the assay on CP211) was “inactive” each time. Also, the Potency in the assay with AA1029 is 11.2 µM (active); with ATS95, 8.91 µM (active); in the assay with C2A, 8.91 µM (active); in the assay with CP217 it was 8.91 µM (active); in the assay with CP250 it was 7.08 µM (active); with CP252, 8.91 µM (active). Further, the Potency is 8.91 µM (active) with CP256; 8.91 µM (active) in the assay with CP260; 13.5 µM (active) with CP335; 8.49 µM (active) with DIV14; 10.7 µM (active) in the assay on DIV17; 8.91 µM (active) with ICS. Further, the Potency in the assay on N140 is 8.91 µM (active); in the assay on P93_24, 6.31 µM (active); in the assay on PAD, 10 µM (active); in the assay with PC26, 10.7 µM (active); in the assay on SC27B, 8.91 µM (active); in the assay on TAB165 it was 7.94 µM (active).

In the case of `C[C@H](O)[C@@H]1C(=O)N2C(C(=O)O)=C(SCCN=CN)C[C@@H]12`, the Potency result (in assay [1]; with AA1029; with ATS95; with C2A; in the assay on CP211; in the assay with CP217) was “inactive” each time. Also, the Potency result with CP250, in the assay with CP252, in the assay with CP256, in the assay with CP260, in the assay with CP335 and with DIV14 was “inactive” each time. Besides, the Potency entry with DIV17, with ICS, with N140, in the assay with P93_24, with PAD and with PC26 was “inactive” each time. In addition, the Potency entry with SC27B and with TAB165 was “inactive” in each case.
